Experimental findings from PubChem BioAssay (NCI) are described below.

Compounds without any hit were thinned out: in the full panel of roughly 83,000, 20% have a hit.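 For each line, cells grew in 96-well plates with the test compound present at a single concentration for 48 hours.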 A number with no mark means an inactive call. The source made the active and inactive calls. The calls were made as follows: active = growth percent below 10; inactive = the rest.

Assay in all cases: NCI-60 one-dose screen, 48 h (100 = growth as untreated, 0 = no growth, -100 = all killed)
Test [1] has as its system EKVX NSCLC. The settings on record: 10 µM unless noted.
Test [2] has as its system SN12C renal. The settings on record: 10 µM unless noted.
For test [3], the system named is UO-31 renal. The following applies: 10 µM unless noted.
Test [4] concerns TK-10 renal. The following applies: 10 µM unless noted.
In test [5] the test system is A498 renal. The settings on record: 10 µM.
The subject of test [6] is HL-60(TB) leukemia. The settings on record: 10 µM unless noted.
The subject of test [7] is CCRF-CEM leukemia. The settings on record: 10 µM unless noted.
In test [8] the test system is MOLT-4 leukemia. The following applies: 10 µM unless noted.
The test system of test [9] is SR leukemia. The settings on record: 10 µM unless noted.
Test [10] concerns RPMI-8226 leukemia. The following applies: 10 µM unless noted.
The subject of test [11] is OVCAR-8 ovarian. The following applies: 10 µM unless noted.
Test [12] has as its system OVCAR-5 ovarian. The settings on record: 10 µM unless noted.
The test system of test [13] is OVCAR-4 ovarian. The following applies: 10 µM unless noted.
Test [14] relates to SK-OV-3 ovarian. The following applies: 10 µM unless noted.
Test [15] concerns IGROV1 ovarian. The settings on record: 10 µM unless noted.
Test [16] concerns OVCAR-3 ovarian. The following applies: 10 µM unless noted.
Test [17] concerns HS 578T breast. The settings on record: 10 µM unless noted.
In test [18] the test system is ACHN renal. The following applies: 10 µM unless noted.
Test [19] concerns CAKI-1 renal. The following applies: 10 µM unless noted.

For `[Cl][Hg][c]1cc(Br)cc(Br)c1`, the growth is 80% in test [1]; 24% in test [2]; 102% in test [3]; 121% in test [4]; 75.4% in test [5]; -27% (active) in test [6]. Also, the growth is 1.44% (active) in test [7]; 0.93% (active) in test [8]; -16.6% (active) in test [9]; 23% in test [10]; 70.4% in test [11]; 118% in test [12]. For the same compound, the growth in test [13] was 48.5%; in test [14], 86.3%; in [15] it was 16.5%; in test [16] it was -7.88% (active); in test [17], 30.3%.
Take `CCn1c2ccccc2c2cc(C(=O)c3ccc(C)c4ccccc34)ccc21`: the growth in test [1] is 32%; in test [2], 22.7%; in [4], 38%; in [18] it was 23.9%; in test [19], 28.8%; in test [5], 7.13% (active). In addition, the growth in test [6] is 8.9% (active); in [7] it was 18.2%; in test [8] it was 7.66% (active); in [9], 2.83% (active); in test [10], 12.2%; in test [11] it was 22.8%. The growth in [12] is 28.6%; in test [13] it was 48.5%; in [14] it was 25.4%; in test [15], 21.4%; in test [16] it was 7.68% (active); in [17], 30.1%.
With `NC(=O)c1c(Br)n(C2OC(CO)C(O)C2O)c2ncnc(N)c12` (stereo unspecified), the growth in test [1] is -2.28% (active); in [2], 13.4%; in test [3] it was 1.86% (active); in test [4] it was 30.4%; in test [18], 12.1%; in [5] it was -29.9% (active). The growth was -37.2% (active) in test [6]; -34.4% (active) in [7]; 5.8% (active) in [11]; 24.4% in [12]; 16.1% in test [13]; -8.9% (active) in [14]. Also, the growth in test [15] is -48.3% (active); in test [16] it was -43.3% (active); in test [17], -8.41% (active).
For the compound `CC(=O)OCC1O[C@@H]([S-])C(OC(C)=O)[C@H](OC(C)=O)[C@@H]1OC(C)=O.[Au+].c1ccc(CN2[CH-]N(Cc3ccccc3)C(c3ccccc3)=C2c2ccccc2)cc1`, the growth was 23.6% in test [2]; 45% in test [3]; 29.6% in test [4]; 30.1% in test [18]; 42.1% in test [5]; 7.57% (active) in test [7]. Further, the growth was 11.2% in [8]; -2.4% (active) in test [10]; 53.2% in test [11]; 93% in test [12]; 60.2% in [13]; 56.9% in test [14]. The growth in test [15] is 14.3%; in test [16], -18.5% (active); in test [17] it was 43.5%.
For the compound `CCCCN1CCCC[C@@H]1C(=O)N[C@H](C(=O)N(C)[C@H](CCc1nc(C(=O)N[C@@H](Cc2ccccc2)C[C@H](C)C(=O)OC)cs1)C(C)C)[C@@H](C)CC`, the growth in test [1] is 61.2%; in test [2], 77.6%; in test [3], 48%; in test [4], 69.2%; in test [18] it was 52.2%; in [5] it was 32.9%. In addition, the growth in test [6] is 27.5%; in test [7], 61.6%; in [8], 34.7%; in test [9], 8% (active); in test [10], 28.6%; in [12], 101%. Further, the growth in [13] was 56.9%; in [14] it was 49.9%; in [15] it was 48.9%; in [16], 13.8%; in test [17] it was 76%.
On to `CC1(C)N=C(N)N=C(N)N1c1cccc(CCCCc2ccc(Cl)c(S(=O)(=O)F)c2)c1`, for which the growth is 51.5% in test [1]; 30.5% in test [2]; 92.4% in [3]; 55.5% in [4]; 87.5% in test [18]; 86.1% in test [5]. The growth in test [6] was 18.8%; in test [7] it was 28.1%; in test [8], 38.3%; in test [10] it was 45.7%; in test [11], 19.4%; in test [12] it was 49.6%. The growth in test [13] is 50.5%; in [14] it was 72.8%; in test [16], 47.1%; in test [17], 83.9%.
For `COc1ccc(C2=N[C@@H](Cc3ccccc3)C(=O)Nc3ccsc32)cc1`, the growth in test [2] is 54.3%; in test [3], 57%; in [4], 70.3%; in test [18], 55.7%; in test [19], 50.7%; in test [5] it was 35.8%. For the same compound, the growth was 8.11% (active) in test [6]; 32.1% in test [7]; 35.7% in [8]; 8.97% (active) in test [9]; 41.7% in test [10]; 70.4% in test [11]. The growth in test [12] is 84.1%; in test [13], 69.9%; in test [14] it was 67.4%; in test [15] it was 66%; in test [16], 3.83% (active); in [17], 65.4%.
Take `CCC(O)(CN)c1ccccc1` (stereo unspecified): the growth in test [3] is 89.7%; in [4] it was 101%; in test [18], 105%; in [19], 96.3%; in test [5] it was 86.7%; in test [6], 101%. In addition, the growth in test [7] is 90.1%; in test [8] it was 105%; in [9] it was 100%; in test [10], 102%; in test [11] it was 97%; in test [12] it was 105%. In addition, the growth in test [13] is 111%; in [14], 98.4%; in test [15] it was 97.9%; in test [16] it was 114%; in test [17] it was 102%.
As to `Cc1cc(-c2nc3cc(F)ccc3[se]2)cc(F)c1N`, the growth in test [1] was 66.4%; in test [2], 95.5%; in test [3], 55.8%; in test [4], 57.6%; in [18] it was 79%; in [5], 74.8%. Further, the growth in test [6] is 87.2%; in [7], 85.2%; in test [8], 83.6%; in test [9], 23.9%; in test [10] it was 66.8%; in test [11], 104%. Moreover, the growth in test [12] was 51.2%; in test [13], 63.3%; in test [14] it was 73.6%; in test [15] it was 37.3%; in [16], 87.2%; in test [17] it was 102%.
